# Active and inactive are the calls of the source. How the source made its calls: active means hit-call score of the fitted dose curve at least 0.9, where 1 is the maximum; inactive means score below 0.9.
# Target: Myc proto-oncogene protein (Homo sapiens) (UniProt P01106)
# Assay: ATG_Myc_CIS: Attagene CIS-FACTORIAL HepG2 Assay for human Myelocytomatosis (Myc) Proto-Oncogene Transcription Factor (AID 2282990)
# Conditions: HepG2, Attagene cis-reporter transcription factor activity; actives raise or lower the signal
# In short: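 DMSO-normalised, bidirectionally fitted reporter mRNA signal. HepG2 cells transfected with cis reporter constructs, treated 24 h; transcripts detected by RT-PCR, 6-FAM primer extension and CE.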
# Myc proto-oncogene protein (Homo sapiens), sequence (P01106 whole entry, looked up): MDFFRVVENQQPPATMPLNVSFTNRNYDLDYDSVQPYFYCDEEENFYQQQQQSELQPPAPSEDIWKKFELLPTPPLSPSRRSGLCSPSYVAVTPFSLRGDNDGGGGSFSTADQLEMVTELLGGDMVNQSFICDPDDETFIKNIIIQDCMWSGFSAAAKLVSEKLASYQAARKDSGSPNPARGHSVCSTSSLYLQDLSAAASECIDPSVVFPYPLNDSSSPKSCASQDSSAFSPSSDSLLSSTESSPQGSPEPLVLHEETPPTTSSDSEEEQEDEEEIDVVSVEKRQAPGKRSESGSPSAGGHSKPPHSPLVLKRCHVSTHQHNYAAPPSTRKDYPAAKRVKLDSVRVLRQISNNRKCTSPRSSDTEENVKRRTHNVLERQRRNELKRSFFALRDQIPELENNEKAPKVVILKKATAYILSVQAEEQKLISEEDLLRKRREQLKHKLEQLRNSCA
SMILES,outcome,AC50
O=C(O)C1C(C(=O)O)C2(Cl)C(Cl)=C(Cl)C1(Cl)C2(Cl)Cl (centres undefined),inactive,–
Nc1cc2c3c(c1)C(c1ccccc1)=N[C@@H](NC(=O)c1cccnc1)C(=O)N3CC2,inactive,–
CCOP(=S)(OCC)SCSCC,inactive,–
OCC1CO1 (centres undefined),inactive,–
O=P(OCC(Br)CBr)(OCC(Br)CBr)OCC(Br)CBr (centres undefined),inactive,–
c1ccc(OP(Oc2ccccc2)Oc2ccccc2)cc1,inactive,–
CCOS(=O)(=O)OCC,inactive,–
ClC1=C(Cl)C2(Cl)C3C(Cl)C(Cl)CC3C1(Cl)C2(Cl)Cl (centres undefined),inactive,–
CC(Cl)(Cl)C(=O)O,inactive,–
OCC(F)(F)OC(F)(F)C(F)(F)OC(F)(F)CO,inactive,–
CCCN(CCC)c1c([N+](=O)[O-])cc(C(C)C)cc1[N+](=O)[O-],inactive,–
C=CC(=O)OCC(CC)(COC(=O)C=C)COC(=O)C=C,inactive,–
CC(Cl)CN(C)C (centres undefined),inactive,–
Oc1ccc(I)cc1,inactive,–
N#C/C=C/c1ccccc1,inactive,–
CO/N=C(/C(=O)OC)c1ccccc1COc1ccccc1C,inactive,–
CC1(C)CN=C(NN=C(/C=C/c2ccc(C(F)(F)F)cc2)/C=C/c2ccc(C(F)(F)F)cc2)NC1,inactive,–
O=C(O)C(F)(F)OC(F)(F)C(F)(F)OC(F)(F)C(=O)O,inactive,–
[N-]=[N+]=[N-],–,100 µM (active)
O=C(O)C=CC(F)(C(F)(F)F)C(F)(F)F,inactive,–
CCCCc1ccccc1,inactive,–
ClC(Cl)(Cl)c1ccccc1,inactive,–
O=[N+]([O-])c1ccccc1,inactive,–
CSC(C)(C)C=NO,inactive,–

# System: not listed separately
# Assay: ATG_NF_kB_CIS: Attagene CIS-FACTORIAL HepG2 Assay for human Nuclear Factor Kappa B (NF-kB) (AID 2282991)
# Conditions: HepG2 Attagene cis-factorial NF-kB reporter mRNA; actives raise or lower the signal
# In short: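 Measures mRNA induction of an NF-kB-responsive cis-element reporter in HepG2 cells transfected with multiple reporter units, sampled 24 h post-dosing; quantified by fluorescence after RT-PCR and capillary electrophoresis, fitted for activation or inhibition against DMSO.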
SMILES,outcome,AC50
CCN(CC)c1ccccc1,inactive,–
FC(F)(F)C(F)(C(F)(F)F)C(F)(F)C(F)(F)CC1CO1 (centres undefined),inactive,–
CCOP(=S)(OCC)SCSc1ccc(Cl)cc1,inactive,–
c1nc[nH]n1,inactive,–
Clc1ccc(Oc2ccccc2)cc1,inactive,–
c1cc2c3c(cccc3c1)CC2,inactive,–
CCN(CC)C1CCCCC1,inactive,–
Cc1cc(C)c(C(=O)P(=O)(c2ccccc2)c2ccccc2)c(C)c1,inactive,–
CCCCC(CC)COP(=O)(Oc1ccccc1)Oc1ccccc1 (centres undefined),–,159 µM (active)
CCOc1ccc(C(C)(C)COCc2cccc(Oc3ccccc3)c2)cc1,inactive,–
CCCCN(CC)C(=O)SCCC,inactive,–
COP(=O)(O)OC,inactive,–
Cc1cccc(N)c1,inactive,–
O=C(O)C1C(C(=O)O)C2(Cl)C(Cl)=C(Cl)C1(Cl)C2(Cl)Cl (centres undefined),inactive,–
Nc1cc2c3c(c1)C(c1ccccc1)=N[C@@H](NC(=O)c1cccnc1)C(=O)N3CC2,inactive,–
CCOP(=S)(OCC)SCSCC,inactive,–
O=P(OCC(Br)CBr)(OCC(Br)CBr)OCC(Br)CBr (centres undefined),inactive,–
c1ccc(OP(Oc2ccccc2)Oc2ccccc2)cc1,inactive,–
ClC1=C(Cl)C2(Cl)C3C(Cl)C(Cl)CC3C1(Cl)C2(Cl)Cl (centres undefined),inactive,–
OCC(F)(F)OC(F)(F)C(F)(F)OC(F)(F)CO,inactive,–
C=CC(=O)OCC(CC)(COC(=O)C=C)COC(=O)C=C,–,5.65 µM (active)
CC(Cl)CN(C)C (centres undefined),inactive,–
Oc1ccc(I)cc1,inactive,–
N#C/C=C/c1ccccc1,inactive,–
CO/N=C(/C(=O)OC)c1ccccc1COc1ccccc1C,inactive,–
CC1(C)CN=C(NN=C(/C=C/c2ccc(C(F)(F)F)cc2)/C=C/c2ccc(C(F)(F)F)cc2)NC1,inactive,–
O=C(O)C(F)(F)OC(F)(F)C(F)(F)OC(F)(F)C(=O)O,inactive,–
[N-]=[N+]=[N-],inactive,–
O=C(O)C=CC(F)(C(F)(F)F)C(F)(F)F,inactive,–
O=[N+]([O-])c1ccccc1,inactive,–
